Bioassay records from PubChem BioAssay.
The list is not random: actives were taken first. Their share in the collection is about 1.4%.
MsrA inhibitor – inhibitors of bovine MsrA; 360,000 compounds, 0.75% hits; purified bovine MsrA, absorbance read-out; AID 651718; inhibition, % at 15.5 µM;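 also: 0% = vehicle wells with enzyme and 100% = reference inhibitor wells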
14-3-3 Bad inh – disrupts binding of bovine 14-3-3 zeta to phospho-Bad peptide; TR-FRET 14-3-3zeta/Dy647-pBad peptide displacement, 1 h; P63103; inhibition, % at 21.7 µM; 220,000 compounds, 0.71% hits; AID 781;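 active = inhibition above about 70%, limit read from the data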;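 also: 0% = full 14-3-3 plus peptide FRET controls and 100% = background without 14-3-3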
Target sequence (P63103 whole entry, looked up): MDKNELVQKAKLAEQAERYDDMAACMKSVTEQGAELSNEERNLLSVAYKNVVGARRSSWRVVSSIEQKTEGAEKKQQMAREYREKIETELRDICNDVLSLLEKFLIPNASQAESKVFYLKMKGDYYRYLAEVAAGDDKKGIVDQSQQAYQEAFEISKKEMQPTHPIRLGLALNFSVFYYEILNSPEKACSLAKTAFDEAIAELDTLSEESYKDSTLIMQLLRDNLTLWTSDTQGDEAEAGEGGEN
bovine MsrA act – activates bovine MsrA enzyme. purified bovine MsrA, absorbance read-out. activation, % at 10.6 µM. 360,000 compounds, 0.3% hits. AID 602163; in the data active = activation above about 7.5%;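 also: 0% = vehicle and 100% = reference activator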
p-CIP stab down – compounds decreasing mouse p/CIP protein stability; F442A p/CIP-EGFP cells, EGFP fluorescence, 16 h; Q05BA5; 290,000 compounds, 0.01% hits; AID 1984; decrease of EGFP signal, % at 10 µM;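 active = EGFP signal decrease of at least 30% at 10 µM or well 3 SD below plate mean, unless failing retest; inactive = the rest, including hits failing retest or dose response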
MsrA conf – confirmation of bovine MsrA inhibitors | shares compounds with MsrA inhibitor | 2,300 compounds, 41% hits | inhibition, % at 15.5 µM | purified bovine MsrA, absorbance read-out;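 also: coupled to thioredoxin reductase with NADPH and selenocystamine and DMSO as substrate; 0% = vehicle only and 100% = full effect of reference inhibitor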
* marks the source's active call; other numbers are inactive results; / = no result given. Rule as the data show it, unless noted: active = inhibition above about 4.5%; inactive = the rest.

SMILES | MsrA inhibitor | 14-3-3 Bad inh | bovine MsrA act | p-CIP stab down | MsrA conf
Cc1ccc(-c2nnc(Nc3ccc(C(=O)N(C)C)cc3)c3ccccc23)cc1S(=O)(=O)NCC1CCCO1 (stereo not drawn) | 4.7* | 10.4 | -2.7 | -2.8 | 2.6
O=S(=O)(c1ccccc1F)N1CCC(c2nc3ccccc3[nH]2)CC1 | -0.5 | / | -2.3 | -10.6 | /
O=C(C(=O)N1CCN(C(=O)c2cc(C(F)(F)F)cc(C(F)(F)F)c2)CC1)c1cccc(C(F)(F)F)c1 | 0.2 | / | / | / | /
Cc1cc(-c2nc3ncccc3o2)ccc1N | 6.5* | -1.6 | -4.5 | -7.6 | 6.6*
CC/C(=C/c1sc2ccc(C)cc2[n+]1CCCS(=O)(=O)[O-])SC | 4.8* | -2.2 | / | -4.9 | 3.5
COc1ccc(-n2c(/C=C(\C)O)nc(=O)c3c(C)cc(C)nc32)cc1 | 5.8* | -5.2 | -4.5 | -0.3 | 4.0
O=S(=O)(Cc1ccccc1)N(O)c1ccccc1 | -0.5 | / | -3.0 | -9.0 | /
Nc1ncc(Br)cc1Br | 1.4 | 2.6 | -4.2 | -2.5 | /
CCOc1ccc(NC(=O)CCC(=O)NNC(=O)c2cccc([N+](=O)[O-])c2)cc1 | -0.8 | / | -6.9 | / | /
O=C1NC(=O)/C(=C/c2ccc(O)cc2)S1 | 4.9* | -8.6 | -6.2 | 5.7 | 4.6*
COc1ccc(CC(=O)N/N=C/c2ccc(-c3cccc(C(=O)O)c3)o2)cc1OC | 5.1* | -5.0 | -6.3 | -1.9 | 4.5
O=C(O)c1ccc(NS(=O)(=O)c2ccc3c(c2)C(=O)c2ccccc2C3=O)cc1 | 23.6* | 17.8 | -8.3 | -8.4 | 14.9*
CN(C)CCCNc1nc(N)c([N+](=O)[O-])c(NCCO)n1 | 3.1 | 0.6 | -1.7 | -5.3 | /
Cc1cc(C)c[n+](-c2[nH]c(=O)sc2/C=N/NC([S-])=Nc2ccccc2)c1 | 4.9* | -7.4 | -3.2 | -21.5 | 6.2*
CCOC(=O)N1CCN(C(=O)c2noc3c2COc2ccccc2-3)CC1 | 1.3 | / | -3.8 | 5.6 | /
Cc1nn2c(=O)cc(CSc3ccccc3NC(=O)c3ccccc3F)nc2s1 | 4.7* | / | -4.9 | -12.6 | 3.0
COc1ccc(NC(=O)c2sc3nc(N4CCCC4)c4c(c3c2N)CC(C)(C)OC4)cc1 | 5.3* | / | -2.0 | -4.5 | 2.7
COc1ccc(-c2cnnc(N/N=C/c3ccc(O)c(OC)c3)n2)cc1 | 6.4* | 12.8 | -13.6 | -3.1 | 6.6*
COC(=O)c1cc2c(c3c4ccccc4n(S(=O)(=O)c4cccc(C)c4)c13)C(=O)N(C)C2 | 0.2 | / | / | / | /
CCN(CC)CCCNc1nc(N)c([N+](=O)[O-])c(NCCO)n1 | 5.1* | 2.3 | -2.7 | 0.6 | 4.9*
CCOc1ccc(C(=O)N/N=C/c2ccc(-c3ccc(S(=O)(=O)Nc4ncccn4)cc3)o2)cc1 | 6.0* | 6.1 | -6.5 | -5.9 | 4.9*
NC(=S)N/N=C/c1ccc(-c2ccccc2)o1 | 6.7* | -13.4 | -4.6 | -6.2 | 4.4
COc1ccc(/C=N/NC(=S)SC)cc1OC | 6.2* | -25.4 | -4.2 | 3.9 | 4.3
O=C(Nc1ccc(Cl)cc1)OC[C@@H]1CSCCS(=O)(=O)N1 | 1.3 | / | / | / | /
Cc1nc2c(C)cccn2c1/C(O)=C1\C(=O)C(=O)N(CCN(C)C)C1c1ccccc1 (stereo not drawn) | 2.2 | -4.5 | -2.6 | 3.6 | /
SMILES | MsrA inhibitor | 14-3-3 Bad inh | bovine MsrA act | p-CIP stab down | MsrA conf
Nc1ccc(-c2nc3ncccc3o2)c(Cl)c1 | 6.0* | 13.5 | -10.5 | -6.1 | 5.2*
CCn1c(/C=C/c2ccc(O)cc2)nc2ccccc2c1=O | 5.3* | / | -7.1 | -6.1 | 4.8*
CCCN1C(=O)c2[nH]nc(-c3ccccc3)c2C1c1ccc(F)cc1 (stereo not drawn) | 1.3 | / | / | / | /
CC(=O)N(C)c1ccc(N=Nc2ccc3ncccc3c2)cc1 | 5.3* | / | -3.3 | / | 4.9*
O=C(Nc1cccc(C(=O)O)c1)/C(=C\c1ccc2c(c1)OCO2)NC(=O)c1ccccc1Cl | 5.5* | / | -2.6 | -0.6 | 2.6
C=CCc1c(C)nc(C)nc1N/N=C/c1ccc(N(C)C)cc1 | 6.8* | 8.9 | -14.7 | -5.9 | 5.0*
CN1CCCCC(NC(=O)CSc2ccccc2)C1=O (stereo not drawn) | 0.4 | / | / | / | /
CCCc1c(Cc2cccc(F)c2)ncn1CCc1ccccc1OC | -0.4 | / | / | / | /
Nc1ncc([N+](=O)[O-])cc1Br | 5.4* | 6.9 | -10.9 | 8.9 | 2.5
Nc1c(C=C2C=CC(=O)C=C2)c(=O)nc2sc(CC(=O)N3CCCC3)nn12 | 4.7* | / | -1.6 | -0.6 | -0.4
CCS(=O)(=O)c1nn2c(N)c(/C=C3/C=CC(=O)C(OC)=C3)c(=O)nc2s1 | 4.7* | -5.6 | -1.3 | -58.2 | 2.6
O=C(NC12CC3CC(CC(C3)C1)C2)c1cncc(Br)c1 | 1.1 | / | -2.5 | -20.2 | /
C(=N\Nc1ncnc2sc3c(c12)CCC3)/c1cccs1 | 3.7 | -8.4 | -8.8 | 5.7 | /
CC(C)C[C@H]1CNC(=S)N1CC1CCN(CCCC2CCCCC2)CC1 | -1.0 | / | -1.3 | / | /
COc1ccc(/C=N/N2C(=O)C3C4C=CC(C4)C3C2=O)cc1[N+](=O)[O-] (stereo not drawn) | 8.4* | -4.7 | -10.6 | 0.5 | 8.2*
